# Results from PubChem BioAssay AID720517 (National Center for Advancing Translational Sciences (NCATS), 2013).
# Inconclusive results are not listed. Unmarked numbers belong to inactive results. Activity calls are given as the source filed them. Calls come from the whole dose curve; as a rule, active = well fitted activation curve with a large enough effect; inconclusive = small, poorly fitted or top-dose-only effect; inactive = flat fitted curve, though single readings scatter.
# Test: qHTS for Inhibitors of Cell Surface uPA Generation: FP59 Counterscreen for Cherry-picked Compounds; for activity (protection from FP59): 0% is about no effect
# Conditions: FP59 anthrax toxin cytotoxicity counterscreen, cells; series mostly up to 115 µM; activity (protection from FP59): at the top concentration
# Potency is the fitted concentration of half-maximal effect.
Structure (SMILES),activity (protection from FP59) [%],Potency
CCOCCCn1c(SCC(=O)Nc2cc(OC)ccc2OC)nc2ccccc2c1=O,9.94,–
O=C(CCS(=O)(=O)c1ccc2c(c1)NC(=O)CS2)NCc1cccs1,-0.809,–
COc1ccc(OC)c(N2C(=O)CC(Cc3cc(C)cc(C)c3)C2=O)c1 (stereo not given),-1.31,–
COC(=O)c1ccc(CN2CCCC(CNC(=O)Cc3ccc(OC)cc3)C2)cc1 (stereo not given),-1.35,–
Cc1ccc(NC(=O)CS(=O)Cc2nc(-c3ccc(C)cc3)oc2C)cc1 (stereo not given),-0.34,–
CCc1nc(SCC(N)=O)c2c(=O)n(C)c(=O)n(C)c2n1,-1.48,–
COc1ccc(N(C(C)C(=O)NN=C2CCCC2)S(C)(=O)=O)cc1 (stereo not given),-1.4,–
COc1cccc(CN(C)C(=O)c2cc(S(=O)(=O)N3CCCC3)ccc2C)c1OC,-1.14,–
CCN(CC)S(=O)(=O)c1ccc(C(=O)Nc2nnc(COC)o2)cc1,-0.922,–
COc1ccccc1-c1ccc(SCC(=O)NCCc2ccccc2)nn1,-1.22,–
COc1ccc(OC)c(S(=O)(=O)N2CCC(NC(=O)c3ccccc3)CC2)c1,-1.38,–
N#Cc1ccccc1Sc1ccccc1C(=O)Nc1ccc(Br)cc1,5.57,–
O=C(Nc1c(C(=O)O)oc2ccc(Br)cc12)c1ccccc1,-0.512,–
COc1ccccc1C(=O)NCc1ccccc1,-1.46,–
CN(C)C(=S)Nc1ccc(S(=O)(=O)N2CCCCC2)cc1,-1.13,–
O=C(CN1CCCC1)Nc1cccc(Cl)c1Cl,-1.42,–
COC(=O)/C(C#N)=C\c1c(OC)[nH]c2ccccc12,-1.49,–
Cc1ccc2c(c1)N(CC(=O)NCCCc1ccccc1)C(=O)c1cccnc1O2,-1.38,–
Cc1ccc2nc(Nc3ccc(Cl)cc3)c3nncn3c2c1,-1.11,–
CC(C)(C)C(=O)NCCc1nc2ccccc2n1CC(=O)c1ccc(Cl)cc1,0.0081,–

Structure (SMILES),activity (protection from FP59) [%],Potency
CCOC(=O)C1CCN(C(=O)COC(=O)c2c(C)c(CC)nc3ccccc23)CC1,-1.5,–
CN(C)c1cccc(C(=O)N(C)C2CCCN(Cc3ccccc3F)C2)c1 (stereo not given),–,52.1 µM (active)
Cc1ccc(C23CC4CC(CC(C(=O)NN)(C4)C2)C3)cc1,-1.25,–
Cc1ccc(S(=O)(=O)Nc2nc(C)cc(N/N=C/c3ccc(O)cc3)n2)cc1,0.72,–
CC(C)c1ccc(SCc2noc(C(=O)NCC3CCCO3)c2C(=O)O)cc1 (stereo not given),-1.37,–
CCCN1CCN(CC(=O)Nc2nncs2)CC1,-1.28,–
Cc1cccc(C)c1NC(=O)c1c(O)c2ccccc2[nH]c1=O,-0.508,–
CC1=CC(C)C(C[N+]2(C)CCCCC2)C(C)C1 (stereo not given),-1.54,–
COc1ccc(NS(=O)(=O)c2c(C)n(C)c(=O)n(C)c2=O)cc1OC,-1.51,–
CC(=O)Nc1ccc(OS(=O)(=O)c2c(C)cc(C)cc2C)cc1,-1.2,–
OC(COc1ccc(Br)cc1)CN1CCN(c2ccccc2)CC1 (stereo not given),-1.32,–
O=C(CCCC(=O)N1CCN(c2ccccc2F)CC1)c1ccccc1,-1.35,–
Cc1ccc2sc(NNC(=O)c3ccc4c(c3)OCCO4)nc2c1C,6.76,–
O=C(NC(=S)Nc1c(F)cc(F)cc1Br)c1ccc2c(c1)OCCO2,-1.02,–
CC(C)(C)n1ncc2c(=O)n(Cc3ccc(Cl)cc3)cnc21,5.53,–
COc1ccc(NC(=O)/C(N=Nc2cc(S(=O)(=O)Nc3ccc(OC)cc3)ccc2OC)=C(\C)O)cc1,-1.19,–
COc1ccc(-c2cc3nc(C)cc(-c4ccc(OC)cc4)n3n2)cc1,-1.35,–
Fc1ccc(CNc2ccccn2)cc1,-1.43,–
NC(=O)CC(NC(=O)Cc1cccc2ccccc12)c1ccc(N2CCC(Cc3ccccc3)CC2)c([N+](=O)[O-])c1 (stereo not given),-1.17,–
Cc1oc2c(Cl)c(Cl)c(O)c(CN(C)C)c2c1C(=O)c1ccc(Cl)cc1,-0.466,–
